Results on 13 compounds are retold here after PubChem BioAssay.

What is called inhibition is the drop in the measured response relative to a control, in per cent.

A short description of assay [1]: inhibitors of TNFa-induced NFkB p65 translocation, primary screen, imaging, HUVEC, MLSMR starter and 10KST1 sets (AID 438;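 active means inhibition above 20% together with a positive visual image hit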;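 further: compound added about 3h40 before a 20 min TNFalpha stimulation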;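 on inhibition: signal is the nuclear over cytoplasmic p65 intensity ratio per well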). The following applies: HUVEC TNFa-induced p65 nuclear translocation; cell count: measured here: nuclei count (cytotoxicity indicator), at 2.08 µM; inhibition: at 2 µM, stronger effect = higher value, 0% TNFa-plus-vehicle, 100% no-TNFa wells.
Assay [2] can be described thus: inhibitors of mutant huntingtin aggregation, primary screen, imaging, exon1htt(103Q)mCFP cells, high-content imaging (AID 483;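 active means visual image review flags a hit and inhibition of aggregation exceeds 20%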;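 further: compound exposure lasted 3 days before fixation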;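 on nuclei count: percent of the per-plate median nuclei count of sample wells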). The following applies: exon1htt(103Q)mCFP cell line, aggregate imaging, at 2 µM; inhibition of aggregation: stronger effect = higher value; nuclei count: measured here: cell count, toxicity.
The nature of assay [3]: inhibitors of E-selectin induction by TNFa, primary screen, imaging, HUVEC, immunofluorescence, MLSMR starter and 10KST1 sets (AID 487;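 active means visually confirmed hit in the image check and inhibition above 20%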;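 on inhibition: signal is fraction of cell area covered by stained E-selectin grains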;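 on nuclei count: 100% = median nuclei count of all wells on the same plate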). The following applies: HUVEC TNFalpha-induced E-selectin immunofluorescence imaging, at 2 µM; inhibition: stronger effect = higher value; nuclei count: measured here: cell number, toxicity.
Assay [4] addresses Voltage-gated potassium channel subunit beta-2 (Rattus norvegicus) (UniProt P62483). The assay can be described thus: KvBeta enzyme negative modulators, primary screen, biochemical, NADPH fluorescence (AID 622;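 active means fluorescence slope higher than the sample average by over 3 SD, cut at about -0.22 in these data, passing the limit was not always enough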;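 further: slope of raw intensity against log time taken from 70 to 1610 s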). The following applies: recombinant KvBeta, 4-cyanobenzaldehyde reduction, at 10 µM, stronger effect = higher value.
Assay [5] has the same target. The experiment in a line: KvBeta positive modulators, primary screen, biochemical, NADPH fluorescence (AID 623;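 active means NADPH fluorescence slope more negative than the mean of all samples by about 3 SD, 99.7% confidence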;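 further: fluorescence intensity change per second fitted from 20 to 320 s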). The following applies: Recombinant KvBeta, NADPH fluorescence decrease slope, 10 min; at 10 µM; stronger effect = lower value.
The target of assay [6] is Alpha-2C adrenergic receptor (Homo sapiens) (UniProt P18825). The experiment in a line: modulators of alpha2C/GIRK thallium flux, primary screen, cell-based, HEK293 alpha2C/GIRK1/2 (AID 624;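 active means fluorescence slope after compound addition differing from the mean of all screened samples at 99.7% confidence, in either direction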;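 further: slope of fluorescence ratio to pre-addition baseline per second over 15 to 24 s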). The following applies: thallium flux BTC fluorescence, at 10 µM, actives lie on both sides.
Chain of Alpha-2C adrenergic receptor (Homo sapiens) (P18825 whole entry, looked up): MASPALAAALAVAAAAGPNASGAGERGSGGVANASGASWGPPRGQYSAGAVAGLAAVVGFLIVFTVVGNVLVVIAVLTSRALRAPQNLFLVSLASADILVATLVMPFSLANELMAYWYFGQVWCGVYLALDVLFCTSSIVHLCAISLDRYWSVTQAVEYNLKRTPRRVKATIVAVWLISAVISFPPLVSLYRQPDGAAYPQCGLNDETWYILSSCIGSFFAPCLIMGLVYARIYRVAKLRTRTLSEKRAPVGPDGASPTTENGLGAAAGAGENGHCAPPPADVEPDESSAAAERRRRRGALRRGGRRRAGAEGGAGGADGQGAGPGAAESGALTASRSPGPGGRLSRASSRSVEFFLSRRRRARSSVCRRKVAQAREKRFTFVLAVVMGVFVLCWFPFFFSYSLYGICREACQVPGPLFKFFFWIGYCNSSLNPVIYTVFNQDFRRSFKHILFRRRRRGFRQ
The nature of assay [7]: inhibitors of Sendai virus-induced IRF3 signaling, primary screen, TLR/RLR signaling modifier project, cell-based, Sendai virus stimulus, luciferase, 10K MLSCN set (AID 602276).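 Further: firefly luciferase from ISG56 promoter only with Renilla not read in this screen; 0% = Sendai virus plus DMSO and 100% = medium plus DMSO without virus.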 The following applies: HEK293 RL24 IRF3 luciferase reporter, at 10 µM, stronger effect = higher value. In general terms: Reporter assays use an easily measured gene product as a stand-in for the process of interest.

Assay [8] can be described thus: inhibitors of poly I:C-induced TLR3 signaling, primary screen, cell-based, poly I:C stimulus, luciferase, 10K MLSCN set (AID 602277;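 active means inhibition of the reporter signal at or above 50%; inactive means inhibition below 50%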). The following applies: HEK293-TLR3 RL24 IRF3 luciferase reporter, at 10 µM, stronger effect = higher value.

Molecules are shown by their SMILES. The source made the active and inactive calls.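 How the source made its calls, unless noted: active means inhibition at or above 50% at 10 µM; inactive means inhibition below 50%.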

Chain of Voltage-gated potassium channel subunit beta-2 (Rattus norvegicus) (P62483 whole entry, looked up): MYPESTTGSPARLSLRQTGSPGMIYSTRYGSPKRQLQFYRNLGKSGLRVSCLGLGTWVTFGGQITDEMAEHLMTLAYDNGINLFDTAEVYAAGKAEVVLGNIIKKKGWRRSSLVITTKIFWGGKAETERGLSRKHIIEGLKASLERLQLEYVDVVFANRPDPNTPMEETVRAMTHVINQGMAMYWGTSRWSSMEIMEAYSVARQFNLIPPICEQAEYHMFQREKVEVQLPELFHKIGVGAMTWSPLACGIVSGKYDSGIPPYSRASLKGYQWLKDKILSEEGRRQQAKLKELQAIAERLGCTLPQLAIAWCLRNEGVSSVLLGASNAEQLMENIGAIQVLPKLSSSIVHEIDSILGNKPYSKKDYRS

As for `Fc1ccc(-n2c(Cc3ccccc3)nnc2SCc2nc(-c3cccs3)no2)cc1`, the cell count in assay [1] is 466. Also, the inhibition in assay [1] was 2.5% (inactive); in assay [3], -52.5% (inactive); in assay [7], -1.69% (inactive); in assay [8], 1.22% (inactive). Further, the inhibition of aggregation in assay [2] is 0.1% (inactive). In addition, the results for the nuclei count in assay [2] and in assay [3] were 86.5% and 108%, respectively. In addition, the fluorescence slope in assay [4] was -0.63 (inactive). In assay [5], the NADPH fluorescence slope is -4.2e-05 (inactive). Besides, the slope in assay [6] was 0.00381 (inactive).
With `O=C1CCCN1CCCNc1ncnc2c1[nH]c1ccc(Cl)cc12`, in assay [1], the cell count came to 465. Also, the inhibition in assay [1] was 0.8% (inactive); in assay [3], -164% (inactive); in assay [7], -14.5% (inactive); in assay [8], -66.1% (inactive). Besides, in assay [2], the inhibition of aggregation was -18.4% (inactive). Also, the values for the nuclei count in assay [2] and in assay [3] were 101% and 119%, respectively. The fluorescence slope in assay [4] was -0.391 (inactive). Further, the NADPH fluorescence slope in assay [5] was 3.6e-05 (inactive). In addition, the slope in assay [6] is 0.00715 (inactive).
With `COc1ccc(-c2nnc(SCC(=O)NC(=O)NCc3ccco3)o2)cc1`, the cell count in assay [1] amounted to 417. Moreover, the figures for the inhibition in assay [1], in assay [7] and in assay [8] were 5.6% (inactive), 18.6% (inactive) and 24.4% (inactive), respectively. Also, the inhibition of aggregation in assay [2] is -7.4% (inactive). The nuclei count in assay [2] turned out to be 102%; in assay [3] it was 157%. In addition, the fluorescence slope in assay [4] was -0.455 (inactive). In assay [5], the NADPH fluorescence slope was 9.2e-05 (inactive). Moreover, the slope in assay [6] is 0.00577 (inactive).
Take `CCOC(=O)C1CCN(C(=O)CCCCn2c(=O)[nH]c3ccccc3c2=O)CC1`: in assay [1], the cell count turned out to be 517. Also, the inhibition in assay [1] is -8.6% (inactive); in assay [3], -54.8% (inactive); in assay [7], 0.817% (inactive); in assay [8], -29.5% (inactive). Further, the inhibition of aggregation in assay [2] is -27.5% (inactive). The results for the nuclei count in assay [2] and in assay [3] were 100% and 126%, respectively. Besides, the fluorescence slope in assay [4] is -0.563 (inactive). Moreover, the NADPH fluorescence slope in assay [5] was 3.1e-05 (inactive). Moreover, in assay [6], the slope was 0.00611 (inactive).
For the compound `CCC(Sc1nc(-c2ccccc2)c(C#N)c(=O)[nH]1)C(=O)Nc1cc(C)on1` (configuration not stated), in assay [1], the cell count worked out at 327. For the same compound, the inhibition in assay [1] is 2.5% (inactive); in assay [3] it was -74.9% (inactive); in assay [7], 6.22% (inactive); in assay [8], 7.77% (inactive). For the same compound, in assay [2], the inhibition of aggregation is -9.8% (inactive). For the same compound, the figures for the nuclei count in assay [2] and in assay [3] were 115% and 127%, respectively. Further, the fluorescence slope in assay [4] is -0.357 (inactive). In addition, the NADPH fluorescence slope in assay [5] was -1.8e-05 (inactive). Further, the slope in assay [6] was 0.00594 (inactive).
With `COc1ccc(N(CC(=O)O)S(=O)(=O)c2ccc(OC)c(OC)c2)cc1`, in assay [1], the cell count worked out at 501. The inhibition in assay [1] was -2.1% (inactive); in assay [3], -11.5% (inactive); in assay [7] it was 15.4% (inactive); in assay [8], 22.3% (inactive). In addition, the inhibition of aggregation in assay [2] is -12.1% (inactive). For the same compound, the nuclei count was found to be 99% in assay [2] and 111% in assay [3]. Besides, the fluorescence slope in assay [4] is -0.475 (inactive). Further, in assay [5], the NADPH fluorescence slope was 6.8e-05 (inactive). Also, the slope in assay [6] is 0.00634 (inactive).
For `CC(=O)C1=C(C)NC(=O)NC1c1cccc(O)c1` (configuration not stated), in assay [1], the cell count was 454. For the same compound, the inhibition in assay [1] was 7.3% (inactive); in assay [3], -36.2% (inactive); in assay [7], 14.2% (inactive); in assay [8], 16% (inactive). Further, in assay [2], the inhibition of aggregation was 0% (inactive). Also, the nuclei count in assay [2] worked out at 111%; in assay [3] it was 110%. In addition, the fluorescence slope in assay [4] was -0.399 (inactive). For the same compound, the NADPH fluorescence slope in assay [5] is -5e-05 (inactive). Also, the slope in assay [6] was 0.00509 (inactive).
For `O=C1OC2(c3ccccc3)C3CCCC2C13`, the cell count in assay [1] was 340. Also, the inhibition is -1.1% (inactive) in assay [1], 5.3% (inactive) in assay [3], 16% (inactive) in assay [7] and 15.6% (inactive) in assay [8]. The inhibition of aggregation in assay [2] was 7.7% (inactive). Also, the results for the nuclei count in assay [2] and in assay [3] were 94.1% and 107%, respectively. The fluorescence slope in assay [4] was -0.548 (inactive). Also, the NADPH fluorescence slope in assay [5] is -7.3e-05 (inactive). Also, in assay [6], the slope is 0.00538 (inactive).
Take `COC(=O)c1cc2ccsc2n1Cc1nc(-c2ccc(OC)cc2)oc1C`: in assay [1], the cell count stood at 622. Also, the inhibition was -17% (inactive) in assay [1], -66.3% (inactive) in assay [3], -25.1% (inactive) in assay [7] and -56.7% (inactive) in assay [8]. For the same compound, in assay [2], the inhibition of aggregation is -22% (inactive). Also, the nuclei count in assay [2] turned out to be 120%; in assay [3], 109%. Moreover, the fluorescence slope in assay [4] was -0.347 (inactive). Also, the NADPH fluorescence slope in assay [5] is -2.6e-05 (inactive). In assay [6], the slope is 0.00726 (inactive).
Regarding `CCOc1ccccc1C(=O)NC(C)c1ccc2c(c1)OCO2` (configuration not stated), in assay [1], the cell count stood at 368. For the same compound, the inhibition is 0.8% (inactive) in assay [1], -6.7% (inactive) in assay [3], 15.1% (inactive) in assay [7] and -8.04% (inactive) in assay [8]. In addition, the inhibition of aggregation in assay [2] was 0.3% (inactive). Moreover, the results for the nuclei count in assay [2] and in assay [3] were 122% and 92.4%, respectively. Moreover, the fluorescence slope in assay [4] is -0.523 (inactive). The NADPH fluorescence slope in assay [5] was -5.4e-05 (inactive). The slope in assay [6] was 0.00595 (inactive).
In the case of `CC(C)C(c1nnnn1C1CCCC1)N1CCCc2ccccc21` (configuration not stated), the cell count in assay [1] was 706. In addition, the inhibition in assay [1] was -6.9% (inactive); in assay [3] it was -47.1% (inactive); in assay [7], -17.8% (inactive); in assay [8] it was -6.74% (inactive). Further, in assay [2], the inhibition of aggregation is 5.4% (inactive). The nuclei count in assay [2] stood at 95.4%; in assay [3], 107%. For the same compound, the fluorescence slope in assay [4] was -0.423 (inactive). In assay [5], the NADPH fluorescence slope was -7.3e-05 (inactive). The slope in assay [6] is 0.00444 (inactive).
As to `N#CC1=C(SCC(=O)NC2CCCCC2)NC(=O)CC1c1ccco1` (configuration not stated), in assay [1], the cell count was determined as 709. Besides, the inhibition in assay [1] is -7.8% (inactive); in assay [3] it was -10.6% (inactive); in assay [7], 10.9% (inactive); in assay [8], 14% (inactive). In addition, the inhibition of aggregation in assay [2] was -1.4% (inactive). Besides, the results for the nuclei count in assay [2] and in assay [3] were 62% and 102%, respectively. Moreover, the fluorescence slope in assay [4] was -0.525 (inactive). Moreover, in assay [5], the NADPH fluorescence slope is -5.1e-05 (inactive). In addition, the slope in assay [6] was 0.00537 (inactive).
Regarding `COc1cccc(OCc2nc3ccccc3[nH]2)c1`, the cell count in assay [1] stood at 596. The inhibition in assay [1] was -4.8% (inactive); in assay [3], -75.3% (inactive); in assay [7] it was -67.8% (inactive); in assay [8], -190% (inactive). For the same compound, the inhibition of aggregation in assay [2] was 3.2% (inactive). For the same compound, the nuclei count in assay [2] was found to be 102%; in assay [3], 114%. In assay [4], the fluorescence slope was -0.57 (inactive). Moreover, in assay [5], the NADPH fluorescence slope is -9.8e-06 (inactive). Moreover, the slope in assay [6] was 0.0079 (inactive).
